High-throughput results from PubChem BioAssay.
In the library only some 3.1% were active in any assay of this set; here they are far more common.
TWEAK Fn14 block: inhibitors of TWEAK-Fn14 interaction signaling; hit rate 2% among 360,000; inhibition, % at 10 µM; TWEAK-stimulated Fn14 reporter cells, luciferase luminescence, 8 h; in the data active = inhibition above about 50%
TROY signal inh: TROY signaling inhibition | Q293 LMP1-TROYcd NF-kB luciferase reporter, 4 h | inhibition, % at 10 µM | hit rate 0.98% among 360,000;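 active = compounds whose plate-normalised and pattern-corrected inhibition of the luciferase reporter signal at the single screening dose is 50% or more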
EWS-Fli block: inhibitors of EWS/Fli oncoprotein transcriptional activity; A673 NR0B1-luciferase reporter, viability-normalised; inhibition, % at 12.6 µM; hit rate 0.67% among 350,000; AID 651661;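 active = mean inhibition of at least 50% after viability correction, with every replicate also passing that limit; inconclusive = mean reaches 50% but only one of two replicates passes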;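 note: firefly luciferase signal divided by Alamar Blue viability fluorescence both relative to DMSO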
PAX8 inh HTS: inhibitors of PAX8 transcriptional activity in RMG-I cells. AID 652154. RMG-I TPO-luciferase reporter, SteadyGlo, 24 h. inhibition, % at 12.6 µM. hit rate 1.2% among 360,000;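 active = mean replicate inhibition at least 60% with every replicate also reaching 60%; inconclusive = only one of the two criteria is met; inactive = mean below 60% and not all replicates reaching 60%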;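 note: luciferase light reporting Pax8 driven TPO promoter activity; plate controls were median of neutral control wells for no effect and mitoxantrone controls for full effect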
LGR2 antag: Drosophila LGR2 receptor signaling inhibition; HEK293 LGR2, CRE-luciferase, bursicon-stimulated, 4 h; inhibition, % at 9.99 µM; hit rate 0.35% among 380,000;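 active = drop in luminescence signal, shown as inhibition above about 50% in the replicate tests, limit read from the data, passing the limit was not always enough; inconclusive = probably only some replicates passing the limit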;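 note: agonist challenge used bursicon conditioned medium at about half maximal strength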
EBV LMP1 NFkB: inhibitors of Epstein-Barr LMP1-induced NF-kappaB reporter | LMP1-induced NF-kappaB luciferase reporter cells, luminescence | inhibition, % at 12.5 µM | hit rate 0.69% among 350,000 | AID 504558; in the data active = inhibition above about 41%; inconclusive = no clear call, values can overlap the other calls;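 note: 0% = neutral control wells and 100% = reference inhibitor control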
Numbers without * were called inactive; ? = inconclusive; nt = no result shown.

SMILES	TWEAK Fn14 block	TROY signal inh	EWS-Fli block	PAX8 inh HTS	LGR2 antag	EBV LMP1 NFkB
CCN1C[C@]2(COC)CC[C@H](OC)[C@@]34C1[C@]1(OCO[C@@]15C[C@H](OC)[C@H]1C[C@@H]3[C@@H]5[C@H]1OC)[C@@H](O)[C@H]24	-2.3	-1.2	-5.3	-18.3	nt	55.8*
COc1cc(C2c3cc4c(cc3CC3COC(=O)C32)OCO4)cc(OC)c1O (centres undefined)	-17.1	14.1	49.1	74.9*	-2.7	1.1
COC(=O)C1=C(C(=O)OC)C2OC1c1cc3ccccc3cc12	12.9	-10.8	2.2	108.6*	?	35.6
CCN(CC)C(=O)COc1cc(C)cc2oc(=O)c3c(c12)CCCC3	-11.0	19.2	14.6	82.2*	-3.8	2.7
CCCC#Cc1ccc([C@H]2[C@@H](CO)N3CCCCN(C(=O)Cc4ccccn4)C[C@H]23)cc1	nt	nt	12.6	5.5	0.1	nt
O=C(Cc1ccccn1)N1CCCCN2[C@@H](CO)[C@@H](c3ccc(-c4ccccc4F)cc3)[C@@H]2C1	nt	nt	12.4	98.6*	16.0	nt
O=C(N/N=C/C1C(=O)NC(=S)N(c2ccccc2)C1=O)c1cc(Br)c(O)c(Br)c1 (centres undefined)	3.5	-21.4	3.5	11.9	12.0	51.6*
O=c1[nH]c2ccccc2n1C1CCN(C(c2ccccc2OC(F)(F)F)c2nnnn2-c2ccc3c(c2)OCCO3)CC1 (centres undefined)	76.3*	42.2	15.0	94.2*	45.8	nt
CCOC(=O)[C@]12Cc3cc4ccccc4cc3[C@H]1N(Cc1ccccc1)C(=O)c1cc(OC)ccc12	56.3*	40.9	3.9	0.3	42.6	nt
C[C@@H]1CN([C@@H](C)CO)C(=O)c2c(c3ccccc3n2C)-c2ccccc2CO[C@@H]1CN(C)C(=O)Oc1ccccc1	nt	nt	nt	-19.6	-4.6	nt
CCCCCCOc1ccc(CN2CCN(C)CC2)cc1	61.1*	65.0*	-6.5	nt	47.7	33.0
COC(=O)C1=C(c2ccc3ccccc3c2)C[C@@H]2CC[C@H]1N2C	-3.5	-18.4	-0.8	4.0	9.5	0.2
C[C@H](CO)N1C[C@H](C)[C@@H](CN(C)C(=O)Oc2cccc3ccccc23)OCc2cnnn2CCCC1=O	nt	nt	3.9	nt	-10.3	nt
O=C(Cc1ccccc1)N1CCCCN2[C@H](C1)[C@H](c1ccc(-c3ccccc3)cc1)[C@@H]2CO	nt	nt	nt	7.4	13.1	nt
N#CC1c2ccccc2-n2nncc2CN1Cc1cc(Cl)cc(Cl)c1 (centres undefined)	107.1*	90.6*	62.5*	105.7*	102.0*	62.4*
COc1cccc(C(c2nnnn2-c2ccc3c(c2)OCCO3)N2CCC(n3c(=O)[nH]c4ccccc43)CC2)c1OC (centres undefined)	32.7	33.3	25.2	93.0*	19.5	nt
C#C[C@]1(O)CC[C@H]2[C@@H]3CCC4=CC(=O)CC[C@]4(C)[C@H]3CC[C@@]21C	-10.7	6.4	-2.5	-0.8	-2.4	80.9*
CC(C)(O)/C=C/C(=O)[C@](C)(O)C1[C@H](O)C[C@@]2(C)C3CC=C4C(C[C@H](O)[C@@H](O)C4(C)C)[C@]3(C)C(=O)C[C@]12C (some centres undefined)	-6.8	55.6*	nt	nt	nt	26.9
N#Cc1cccc(-c2ccc([C@H]3[C@@H](CO)N4CCCCN(C(=O)Cc5ccccc5)C[C@@H]34)cc2)c1	nt	nt	7.8	14.1	11.0	nt
Cc1cc(OC(=O)CCCNC(=O)OC(C)(C)C)c2c3c(c(=O)oc2c1)CCC3	24.4	18.3	nt	nt	nt	5.3
O=C(Cc1cccnc1)N1CCCCN2[C@H](C1)[C@H](c1ccc(/C=C/c3ccccc3)cc1)[C@@H]2CO	nt	nt	5.6	80.8*	21.3	nt
COC(=O)[C@@H]1[C@@H](CO)[C@@H]2Cn3c(ccc(-c4cccc(F)c4)c3=O)[C@H]1N2Cc1ccccc1	nt	nt	5.7	7.3	1.8	nt
CCCNC(=O)N1[C@@H]2c3ccc(-c4cccc(C(=O)N(C)C)c4)c(=O)n3C[C@H]1[C@H](CO)[C@H]2C(=O)O	nt	nt	0.6	-7.8	2.0	nt
COC(=O)[C@@H]1[C@@H](CO)[C@@H]2Cn3c(ccc(-c4cccc(F)c4)c3=O)[C@H]1N2Cc1cccnc1	nt	nt	-32.0	11.6	5.0	nt
O=C(O)[C@H]1[C@H](CO)[C@H]2Cn3c(ccc(-c4ccncc4)c3=O)[C@@H]1N2S(=O)(=O)c1ccccc1F	nt	nt	3.0	nt	-12.3	nt
SMILES	TWEAK Fn14 block	TROY signal inh	EWS-Fli block	PAX8 inh HTS	LGR2 antag	EBV LMP1 NFkB
O=C(Cc1cccnc1)N1CCCCN2[C@H](CO)[C@H](c3ccc(/C=C/c4ccccc4)cc3)[C@@H]2C1	nt	nt	5.3	6.7	5.9	nt
Cc1cc(OCC(=O)OC(C)(C)C)c2c3c(c(=O)oc2c1)CCC3	-14.4	-18.4	nt	-9.3	nt	3.3
C[C@]12CCC(=O)C=C1CC[C@@H]1[C@@H]2CC[C@@]2(C)[C@H]1CC[C@]2(C)O	-0.1	2.6	1.0	nt	-6.8	13.5
COC1C(OC(=O)c2ccc(C)[nH]2)C(O)C(Oc2ccc3c(O)c(NC(=O)c4ccc(O)c(CC=C(C)C)c4)c(=O)oc3c2Cl)OC1(C)C (centres undefined)	10.4	54.9*	10.5	nt	7.8	-4.0
Cc1nc2ccccc2c(=O)n1-c1ccccc1C(F)(F)F	1.0	-30.1	nt	nt	6.0	-1.4
Cc1nc2ccc(Br)cc2c(=O)n1-c1ccc([N+](=O)[O-])c(C(F)(F)F)c1	36.2	55.8*	14.2	32.8	?	11.1
COc1ccc(CN2Cc3cnnn3-c3ccccc3C2c2ccccc2)cc1 (centres undefined)	-18.4	8.4	30.2	32.2	23.4	-11.3
C=C1C(=O)OC2CC3(C)OC3CCC(C)=CC(OC(C)=O)C12 (centres undefined)	75.8*	52.4*	-1.0	95.3*	40.0*	55.2*
COC(=O)c1c(C)n(Cc2ccc3c(c2)OCO3)c2ccc(O)cc12	53.2*	11.9	nt	nt	-15.4	11.0
CC1=CC(=C2C(=O)NC(=S)NC2=O)C=C(C(F)(F)F)N1Cc1ccccc1	-5.5	20.6	54.0*	24.4	-3.2	13.2
COc1cccc2c1C(=O)c1c(O)c3c(c(O)c1C2=O)CC(O)(C(C)=NO)CC3OC1CC(N)C(O)C(C)O1 (centres undefined)	6.0	8.5	38.0	-16.3	62.9*	41.6*
COC(=O)[C@H]1[C@H](CO)[C@H]2Cn3c(ccc(-c4cccc(F)c4)c3=O)[C@@H]1N2Cc1ccncc1	nt	nt	1.5	2.6	5.4	nt
O=C(Cc1ccccn1)N1CCCCN2[C@H](CO)[C@H](c3ccc(-c4ccc(F)cc4)cc3)[C@H]2C1	nt	nt	4.7	0.7	2.6	nt
COC1CCC(OC2CC(C3(C)CCC4(CC(O)C(C)C(C(C)/C=C(\C)C(=O)C(C)CC(C)C(=O)O)O4)O3)OC3(OC(C4OC(O)(CO)C(C)CC4C)CC3C)C2C)OC1C (centres undefined)	50.0*	55.0*	64.7*	105.7*	nt	-10.5
CCC(=O)O[C@H]1CC[C@H]2[C@@H]3CCC4=CC(=O)CC[C@]4(C)[C@H]3CC[C@]12C	-22.2	20.2	-3.1	nt	5.8	87.2*
